Laboratory results as given in publication PMC4336329 (PLoS ONE, 2015).
Out of some 310,000 compounds screened, about 14,000 (4.5%) showed an effect of 50% or more. Effects have a minus sign here. For the sample, strong results were picked, then their nearest neighbours and some compounds at random.

molecular target: human ether-à-go-go-related gene (hERG) potassium channel (human, UniProt Q12809); assay: primary screen, population patch clamp on CHO cells stably expressing hERG; higher = less effect of the substance
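Also: peak tail current of the secondary pulse compared with the same well before compound.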

Chain of human ether-à-go-go-related gene (hERG) potassium channel (Q12809 whole entry, looked up): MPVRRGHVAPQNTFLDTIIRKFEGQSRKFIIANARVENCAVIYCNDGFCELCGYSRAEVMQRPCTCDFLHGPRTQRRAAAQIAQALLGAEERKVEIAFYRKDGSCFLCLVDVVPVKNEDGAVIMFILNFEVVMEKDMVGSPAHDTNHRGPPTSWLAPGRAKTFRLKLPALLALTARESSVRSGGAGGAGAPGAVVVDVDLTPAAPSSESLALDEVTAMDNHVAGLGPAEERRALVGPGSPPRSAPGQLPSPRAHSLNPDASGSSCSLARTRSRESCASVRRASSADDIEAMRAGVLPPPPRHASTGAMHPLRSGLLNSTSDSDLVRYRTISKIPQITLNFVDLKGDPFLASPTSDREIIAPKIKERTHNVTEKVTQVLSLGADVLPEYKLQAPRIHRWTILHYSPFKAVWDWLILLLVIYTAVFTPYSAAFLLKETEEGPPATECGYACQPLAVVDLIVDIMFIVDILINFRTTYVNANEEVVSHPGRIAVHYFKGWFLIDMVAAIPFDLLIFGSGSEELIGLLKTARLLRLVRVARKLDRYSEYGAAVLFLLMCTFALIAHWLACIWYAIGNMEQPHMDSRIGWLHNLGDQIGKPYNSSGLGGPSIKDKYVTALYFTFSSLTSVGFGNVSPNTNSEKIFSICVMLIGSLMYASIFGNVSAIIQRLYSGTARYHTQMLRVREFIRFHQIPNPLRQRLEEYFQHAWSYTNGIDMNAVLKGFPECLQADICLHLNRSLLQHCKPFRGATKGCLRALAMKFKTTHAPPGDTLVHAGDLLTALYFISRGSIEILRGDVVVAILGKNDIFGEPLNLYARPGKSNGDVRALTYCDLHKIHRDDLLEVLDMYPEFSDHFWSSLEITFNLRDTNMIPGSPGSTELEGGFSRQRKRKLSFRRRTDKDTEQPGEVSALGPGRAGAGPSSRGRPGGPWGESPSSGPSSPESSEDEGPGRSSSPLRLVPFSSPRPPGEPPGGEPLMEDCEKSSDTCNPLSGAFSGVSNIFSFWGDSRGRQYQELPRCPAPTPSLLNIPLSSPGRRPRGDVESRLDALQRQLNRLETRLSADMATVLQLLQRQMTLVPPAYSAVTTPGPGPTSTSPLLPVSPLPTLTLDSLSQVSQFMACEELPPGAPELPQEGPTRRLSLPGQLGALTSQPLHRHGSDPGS

In order of falling “hERG current change (%, negative = inhibition) at 10uM” value:
1. CCN(CC)S(=O)(=O)c1ccc(C(=O)NC2CN3CCC2CC3)cc1 (centres unmarked)  25.6%
2. O=C(O)c1ccccc1SSc1ccccc1C(=O)O  25.5%
3. CC1CC(C)CN(C(=O)Nc2ccccc2F)C1 (centres unmarked)  22.9%
4. Cc1onc(C(=O)N2CCOCC2)c1[N+](=O)[O-]  19.8%
5. COc1ccc(S(=O)(=O)Nc2cccc(S(=O)(=O)NC3=NCCC3)c2)cc1[N+](=O)[O-]  18.6%
6. Cc1ccc([N+](=O)[O-])cc1NC(=O)c1cccs1  18.4%
7. Cn1nc(C(C)(C)C)c([N+](=O)[O-])c1C(=O)N1CCOCC1  17.3%
8. Cc1ccc(C(=O)O/N=C/c2c(Cl)n(C)c3ccccc23)cc1  16.2%
9. Cc1ccc(C(=O)Nc2ccc(NC(=O)c3ccco3)c(C)c2)cc1  14.7%
10. O=C(O)C1CSC(CCc2ccccc2)N1 (centres unmarked)  14%
11. CN(C(=O)c1cccc(NC(=O)c2ccco2)c1)c1ccccc1  13.3%
12. CC(=O)Nc1ccc(N(C(=O)CNC(=O)c2cccs2)C(C(=O)NCC2CCCO2)c2ccccc2)cc1 (centres unmarked)  13.2%
13. CS(=O)(=O)N(Cc1ccccc1)c1ccc(C(=O)Nc2ccc(C(N)=O)cc2)cc1  12.8%
14. CCOc1ccc(Br)cc1S(=O)(=O)Nc1ccc(C(=O)OCC(=O)N(C)c2ccccc2)cc1  12.7%
15. COC(=O)c1[nH]c2ccccc2c1NC(=O)Oc1ccccc1  12%
16. Cc1ccccc1C(=O)N1CCC(C(=O)Nc2ccccn2)CC1  11.9%
17. ClCc1csc(N/N=C/c2cccs2)n1  11.8%
18. NC(=S)N/N=C/c1cn(-c2ccccc2)nc1-c1cccnc1  11.8%
19. CC(C)c1ncc(S(=O)(=O)c2ccc(C(F)(F)F)cn2)c(N)n1  11.6%
20. COc1ccc(C2N(C(=O)C(F)(F)F)C(C)CN2S(=O)(=O)c2ccc(C)cc2)cc1 (centres unmarked)  11.2%
21. C[N+]1(CCC(C(N)=O)(c2ccccc2)c2ccccc2)CCCCC1.[Br-]  10.7%
22. Cc1nnc(C)n1/N=C/c1cc(Br)ccc1O  9.86%
23. CCOC(=O)C1C(=O)NC(N2CCCCC2)=NC1c1ccco1 (centres unmarked)  8.22%
24. Clc1ccc(CNCc2cccs2)cc1Cl  7.52%
25. CCCCN1Cc2c(nc3cc(-c4ccccc4)[nH]n3c2=O)C1=O  6.51%
26. Cc1cccc(C)c1NC(=O)C1(C)c2cccc[n+]2CC(=O)N1Cc1cccs1.[I-] (centres unmarked)  6.18%
27. Br.COc1ccc(/C=N/N(C)C2=NCCN2)c(OC)c1OC  5.63%
28. COC(CNc1ccc([N+](=O)[O-])c(NCC(OC)OC)c1C#N)OC  5.62%
29. Br.CN(/N=C/c1ccncc1)C1=NCCN1  5.06%
30. CCOc1ccc(CC(=O)N2CCN=C2SCc2ccc([N+](=O)[O-])cc2)cc1  5.05%
31. NC(=O)N/N=C/c1cn(-c2ccccc2)nc1-c1cccnc1  4.92%
32. C=Cn1ccnc1P(=S)(c1ccc(N(C)C)cc1)c1nccn1C=C  3.93%
33. CC(C)c1ccc(/C=C/C(=O)N2CCc3ccccc3C2)cc1  3.46%
34. O=C(Nc1cccc(Cl)c1)Nc1nnc(-c2ccccc2)o1  3.18%
35. O=C(CN1CCC(O)(c2ccc3c(c2)OCO3)CC1)NC1CCCCC1  3.07%
36. O=C(O)CCC(=O)NNC(=O)COc1cccc(Cl)c1  2.84%
37. O=C(CCCN1C(=O)/C(=C/c2ccccc2)SC1=S)Nc1cccc(O)c1  2.17%
38. CCOc1ccc(-n2c(CC)nc3ccccc3c2=O)cc1  1.33%
39. O=C(Nc1cc([N+](=O)[O-])ccc1N1CCOCC1)c1cccs1  1.15%
40. [S-]C(=Nc1ccc(Cl)cc1)N[n+]1ccccc1  1.12%
41. Cc1cc(Br)ccc1NC(=O)c1ccco1  0.934%
42. N#Cc1nc(-c2cccc(Cl)c2)oc1N1CCC(C(N)=O)CC1  0.912%
43. c1ccc(CCC2Cc3ccccc3N2)cc1 (centres unmarked)  -0.839%
44. O=C(CN1CCN(Cc2ccccc2)CC1)N1N=CCC1c1ccccc1 (centres unmarked)  -1.06%
45. Cc1ccc(NC(=O)c2ccccc2Br)cc1S(=O)(=O)N(C)C  -1.84%
46. O=c1c2ccccc2nc(-c2ccc(Cl)cc2)n1C1CCS(=O)(=O)C1 (centres unmarked)  -2.23%
47. C/C(=N/NS(=O)(=O)c1ccc(C)cc1C)c1ccc2c(c1)OCO2  -2.58%
48. Cc1ccc(C2NC(=O)c3c(sc(C)c3C)N2)c(O)c1 (centres unmarked)  -3.45%
49. Cc1cc2ncn(CC(C)C)c2cc1C  -3.79%
50. CC(=O)Nc1cccc(NC(=O)c2ccco2)c1  -4.69%
51. CCOc1ncccc1C(=O)N1CCN(c2cc(Cl)ccc2C)CC1  -4.75%
52. O=C(NCc1ccccc1Cl)c1cc2c(s1)CS(=O)(=O)C2  -4.86%
53. COc1ccc(CC(=O)N2CCN=C2SCc2cccc([N+](=O)[O-])c2)cc1  -5.33%
54. O=[N+]([O-])c1ccc(N2CCNCC2)c(Cl)c1  -6.48%
55. O=C(Cc1ccc([N+](=O)[O-])cc1)N1CCN=C1SCc1ccccc1  -7.33%
56. Clc1ccccc1-c1nn2c(-c3ccncc3)nnc2s1  -7.89%
57. CC1CC(OC(=O)c2ccccc2)(c2ccccc2)C(C)CN1C (centres unmarked)  -8.66%
58. COC(=O)c1ccc(N2CCN(C)CC2)c(NC(=O)c2cccs2)c1  -8.75%
59. CN(C)S(=O)(=O)c1ccc(NC(=O)c2ccc(Br)o2)cc1  -9.84%
60. O=C(c1ccco1)N1CCC(c2nc(-c3ccccc3Cl)no2)CC1  -11.5%
61. COc1ccc(N2CCN(c3ccc([N+](=O)[O-])cc3Cl)CC2)cc1  -12.1%
62. COC(=O)C1=C(N)Oc2cc(C)n(Cc3ccncc3)c(=O)c2C1c1cccnc1 (centres unmarked)  -14.8%
63. CSC(=Nc1ccccc1)Nc1ccccc1  -15.8%
64. CCn1c(/C=C\c2ccccc2C)nc2ccccc2c1=O  -19.1%
65. O=C(CN1C(=O)NC2(CCCC2)C1=O)OCc1ccc(Cl)cc1Cl  -20.9%
66. O=C(Nc1ccccc1N1CCCC1)c1ccc([N+](=O)[O-])cc1Cl  -21.5%
67. CN1CCN(c2cc([N+](=O)[O-])ccc2Cl)CC1  -23.3%
68. O=[N+]([O-])c1ccc(N2CCN(c3ccc(Cl)nn3)CC2)c(Cl)c1  -23.7%
69. CCn1ccnc1CN(C)C(=O)CCc1nnc(CCC2CCCCC2)o1  -27.7%
70. O=C(Nc1cc([N+](=O)[O-])ccc1N1CCCC1)c1ccccc1  -33.3%
71. CN1CCN(c2ccccc2NC(=O)c2ccc([N+](=O)[O-])cc2Cl)CC1  -34.9%
72. O=C(CC(SCCO)c1ccc([N+](=O)[O-])cc1)c1ccco1 (centres unmarked)  -35.7%
73. O=C(N/N=C/c1cn(-c2ccccc2)nc1-c1cccnc1)c1ccc(F)cc1  -41.3%
74. Cn1c(N)c(C(=O)COC(=O)c2ccc(Cl)c(S(=O)(=O)N3CCCC3)c2)c(=O)n(C)c1=O  -43.9%
75. O=C(Cc1ccc(F)cc1)N1CCN=C1SCc1ccc([N+](=O)[O-])cc1  -47.3%
76. CC(C)(C)OC(=O)N/N=C/c1cn(-c2ccccc2)nc1-c1cccnc1  -49.3%
77. O=C(N/N=C/c1cn(-c2ccccc2)nc1-c1cccnc1)c1cccnc1  -50.3%
78. COc1ccc(CC(=O)N2CCN=C2SCc2ccc([N+](=O)[O-])cc2)cc1  -52.2%
79. CN1CCN(c2ccc([N+](=O)[O-])cc2Cl)CC1  -52.2%
80. Cn1nc(C(=O)N2CCOCC2)c([N+](=O)[O-])c1C(=O)N1CCOCC1  -54.4%
81. Cc1ccc(NC(=O)c2ccc(Br)o2)cc1S(=O)(=O)N(C)C  -54.7%
82. CN1CCN(c2ccc([N+](=O)[O-])cc2NC(=O)c2cccs2)CC1  -55.2%
83. O=C(Cc1ccccc1)N1CCN=C1SCc1ccc([N+](=O)[O-])cc1  -55.5%
84. Cc1cc(NC(=O)c2ccc(Br)o2)ccc1NC(=O)c1ccco1  -58.2%
85. CSC(=Nc1ccc(Cl)cc1)N[n+]1ccccc1.[I-]  -58.8%
86. O=C(N/N=C/c1cn(-c2ccccc2)nc1-c1cccnc1)c1ccccc1  -60.7%
87. O=C(Nc1cc([N+](=O)[O-])ccc1N1CCCC1)c1cccs1  -65.4%
88. [Cl-].c1ccc(CC[C@@H]2CC[C@@H](CCc3ccccc3)N2)cc1  -66%
89. Cc1ccc2nc(C)c(CN3CCN(c4ccc([N+](=O)[O-])cc4Cl)CC3)n2c1  -69.3%
90. CN1CCN(c2ccc([N+](=O)[O-])cc2NC(=O)c2ccccc2Cl)CC1  -71.1%
91. CN(/N=C/c1ccc(C(C)(C)C)cc1)C1=NCCN1  -71.6%
92. CN(C)c1cccc(NC(=O)c2ccco2)c1  -73.3%
